# Results as given in PubChem BioAssay (EPA / NIEHS).
# Results filed as inconclusive are left out. Some compounds were tested as several samples or in several runs, with calls that do not always agree. Calls of active or inactive are those of the source. Rule for the calls: active = hit-call score of the fitted dose curve at least 0.9, where 1 is the maximum; inconclusive = response in the unintended direction; inactive = score below 0.9.
# Experiments:
# [1] = target: zebrafish Estrogen Receptor (ESR1), esr1 (gene 259252) (UniProt P57717); assay: ATG_zfER1_XSP1: Attagene TRANS-FACTORIAL Multi-Species (XSP1) HepG2 Assay for zebrafish Estrogen Receptor (ESR1) (AID 2283772)
# Method in brief: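 Transfect HepG2 with GAL4-UAS multi-reporter constructs; treat 24 h (medium carries 3 nM 6-alpha-fluorotestosterone); extract RNA, reverse-transcribe, PCR-amplify, FAM-label, digest with HpaI; resolve by capillary electrophoresis and compare against DMSO baseline.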
# [2] = system: zebrafish Estrogen Receptor (ESR2B), gene 317733; assay: ATG_zfER2b_XSP1: Attagene TRANS-FACTORIAL Multi-Species (XSP1) HepG2 Assay for zebrafish Estrogen Receptor (ESR2B) (AID 2283773)
# Method in brief: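 Gain-of-signal endpoint relative to DMSO: reporter transcript levels quantified by RT-PCR and capillary electrophoresis after 24 h compound exposure of HepG2 cells expressing a zebrafish ER2b-Gal4 chimera.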
# [3] = system: frog Estrogen Receptor (ESR2), gene 100174814; assay: ATG_frER2_XSP1: Attagene TRANS-FACTORIAL Multi-Species (XSP1) HepG2 Assay for frog Estrogen Receptor (ESR2) (AID 2283774)
# Method in brief: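 Transactivation of an exogenous receptor-Gal4 fusion is tracked in transfected HepG2 cells via induced reporter transcript levels. After 24 h treatment, RT-PCR with capillary electrophoresis quantifies signal gain over DMSO.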
# [4] = ACEA_AR_agonist_AUC_viability: ACEA Biosciences xCELLigence Real-Time Cell Analysis on Androgen Receptor Agonism for Viability (AID 2283775);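 for AC50: viability read 80 hours after compound addition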
# Method in brief: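 Read-out is area under the impedance curve at 80 h post-dose in 22Rv1 cells, with DMSO as baseline and signal loss taken as reduced viability. Compounds ran in duplicate from 100 uM final.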
# [5] = ACEA_AR_antagonist_AUC_viability: ACEA Biosciences xCELLigence Real-Time Cell Analysis on Androgen Receptor Antagonism for Viability (AID 2283776);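 note: 22Rv1 human prostate cancer cells growing on impedance electrode plates; area under impedance growth curve at 80 h after dosing as viability; hits lower the growth signal relative to DMSO meaning cytotoxicity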
# Method in brief: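 Viability endpoint from label-free cell-index monitoring: 22Rv1 cultures treated with an eight-point 1:4 dilution series starting at 100 uM final, AUC at 80 h fitted against DMSO.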
# [6] = system: frog Estrogen Receptor (ESR1), gene 398734; assay: ATG_frER1_XSP1: Attagene TRANS-FACTORIAL Multi-Species (XSP1) HepG2 Assay for frog Estrogen Receptor (ESR1) (AID 2283777)
# Method in brief: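 Human hepatoma HepG2 cells carried transiently transfected multiplexed Gal4-driven reporters and were exposed to test chemicals for 24 hours. Transcripts were quantified by fluorescent RT-PCR with capillary electrophoresis, referenced to DMSO.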
# [7] = system: zebrafish Estrogen Receptor (ESR2A), gene 317734; assay: ATG_zfER2a_XSP1: Attagene TRANS-FACTORIAL Multi-Species (XSP1) HepG2 Assay for zebrafish Estrogen Receptor (ESR2A) (AID 2283778)
# Method in brief: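 Cells were transfected, dosed for 24 h, then total RNA was isolated. After oligo(dT) reverse transcription, reporter sequences were amplified, FAM-labelled by primer extension, digested with HpaI and sized by capillary electrophoresis; DMSO served as baseline.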
# [8] = target: Estrogen receptor beta (Homo sapiens) (UniProt Q92731); assay: ATG_hERb_XSP1: Attagene TRANS-FACTORIAL Multi-Species (XSP1) HepG2 Assay for human Estrogen Receptor (ESR2) (AID 2283788)
# Method in brief: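 Measured endpoint is transcriptional gain of signal from a GAL4-UAS reporter controlled by chimeric ERβ in HepG2 liver cells. Exposure lasts 24 h alongside 3 nM 6-alpha-fluorotestosterone, with DMSO as negative control.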
# [9] = target: GAL4 Transcription Factor (Internal Marker), GAL4 (gene 855828) (UniProt P04386); assay: ATG_GAL4_XSP1: Attagene TRANS-FACTORIAL Multi-Species (XSP1) HepG2 Assay for GAL4 Transcription Factor (Internal Marker) (AID 2283789)
# Method in brief: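 HepG2 cells transiently transfected with multiplexed GAL4-UAS reporter units were exposed for 24 h with 3 nM 6-alpha-fluorotestosterone present. Reporter mRNA was quantified by RT-PCR, FAM labelling, HpaI digestion and capillary electrophoresis; background-control readout, gain-of-signal versus DMSO.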
# [10] = ATG_M_06_XSP1: Attagene TRANS-FACTORIAL Multi-Species (XSP1) HepG2 Assay for M06 Transcription Factor (Internal Marker) (AID 2283790)
# Method in brief: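 Transfected HepG2 multi-reporter system treated 24 h in the presence of 3 nM 6-alpha-fluorotestosterone. The M06 internal marker transcript was quantified by RT-PCR with capillary electrophoresis as a background control, and gain of signal was scored versus DMSO.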
# [11] = ATG_M_61_XSP1: Attagene TRANS-FACTORIAL Multi-Species (XSP1) HepG2 Assay for M61 Transcription Factor (Internal Marker) (AID 2283797)
# Method in brief: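 HepG2 cells transiently transfected with multiplexed GAL4-driven reporter units, dosed 24 h with 3 nM 6-alpha-fluorotestosterone present. Reporter mRNA quantified by RT-PCR, 6-FAM labelling, HpaI digestion and capillary electrophoresis; internal-marker background control, gain of signal versus DMSO.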
# [12] = target: Peroxisome proliferator-activated receptor gamma (Homo sapiens) (UniProt P37231); assay: ATG_hPPARg_XSP1: Attagene TRANS-FACTORIAL Multi-Species (XSP1) HepG2 Assay for human Peroxisome Proliferator-activated Receptor gamma (PPARg) (AID 2283800)
# Method in brief: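 HepG2 cells transiently transfected with GAL4-UAS reporter units carrying chimeric NR-Gal4 proteins; 3 nM 6-alpha-fluorotestosterone present. After 24 h dosing, reporter mRNA quantified by RT-PCR and capillary electrophoresis; gain of signal relative to DMSO.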
# [13] = system: zebrafish Peroxisome Proliferator-activated Receptor gamma (PPARg), gene 557037; assay: ATG_zfPPARg_XSP1: Attagene TRANS-FACTORIAL Multi-Species (XSP1) HepG2 Assay for zebrafish Peroxisome Proliferator-activated Receptor gamma (PPARg) (AID 2283801)
# Method in brief: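 HepG2 cells transiently transfected with GAL4-UAS reporter units including a zebrafish PPARg–GAL4 chimera, dosed 24 h with 3 nM 6-alpha-fluorotestosterone present. Reporter mRNA quantified by RT-PCR, FAM labelling, HpaI digestion and capillary electrophoresis; induction versus DMSO.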
# [14] = target: AR (gene 367) (UniProt P10275); assay: ACEA_AR_agonist_80hr: ACEA Biosciences xCELLigence Real-Time Cell Analysis on Androgen Receptor Agonism for Proliferation (AID 2283783);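 note: hits increase impedance growth signal above DMSO baseline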
# Method in brief: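 Androgen-driven proliferation in 22Rv1 cells is tracked as electrical impedance, taken 80 h after continuous exposure to compound (eight concentrations, 1:4 steps, maximum 100 uM final). Activity is fitted in the positive direction with DMSO as baseline.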
# [15] = target: AR (gene 367) (UniProt P10275); assay: ACEA_AR_antagonist_80hr: ACEA Biosciences xCELLigence Real-Time Cell Analysis on Androgen Receptor Antagonism for Proliferation (AID 2283787);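 note: 22Rv1 human prostate cancer cells with growth followed by electrical impedance; hits lower the impedance growth signal relative to DMSO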
# Method in brief: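 Growth-kinetic antagonist readout in 22Rv1 cells, taken 80 h after continuous compound exposure. Activity fitted as signal loss relative to DMSO negative control.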
# Sequence of AR (gene 367) (P10275 whole entry, looked up): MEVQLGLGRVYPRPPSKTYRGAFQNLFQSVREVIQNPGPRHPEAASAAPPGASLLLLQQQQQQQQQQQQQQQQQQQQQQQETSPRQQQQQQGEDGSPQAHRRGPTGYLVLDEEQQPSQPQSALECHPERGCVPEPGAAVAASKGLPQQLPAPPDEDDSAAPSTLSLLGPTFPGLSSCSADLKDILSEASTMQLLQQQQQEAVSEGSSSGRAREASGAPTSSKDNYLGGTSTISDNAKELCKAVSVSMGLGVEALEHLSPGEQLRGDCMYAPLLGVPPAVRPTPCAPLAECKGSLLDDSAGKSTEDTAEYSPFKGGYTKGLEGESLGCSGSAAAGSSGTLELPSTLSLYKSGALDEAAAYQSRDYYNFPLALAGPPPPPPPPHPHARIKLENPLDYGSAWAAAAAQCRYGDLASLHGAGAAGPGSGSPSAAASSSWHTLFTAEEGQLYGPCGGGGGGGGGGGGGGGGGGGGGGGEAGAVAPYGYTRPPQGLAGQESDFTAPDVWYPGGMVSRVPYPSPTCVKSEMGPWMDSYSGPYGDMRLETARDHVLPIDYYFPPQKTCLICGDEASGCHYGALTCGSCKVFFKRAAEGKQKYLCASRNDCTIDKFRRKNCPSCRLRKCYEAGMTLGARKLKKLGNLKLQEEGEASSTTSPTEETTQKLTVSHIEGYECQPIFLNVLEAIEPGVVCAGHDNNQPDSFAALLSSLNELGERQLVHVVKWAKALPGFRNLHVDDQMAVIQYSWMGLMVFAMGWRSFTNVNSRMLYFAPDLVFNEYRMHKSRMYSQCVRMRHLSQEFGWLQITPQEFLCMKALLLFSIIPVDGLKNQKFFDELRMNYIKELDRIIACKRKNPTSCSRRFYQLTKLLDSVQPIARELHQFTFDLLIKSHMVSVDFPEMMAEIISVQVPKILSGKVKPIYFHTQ
# Sequence of Estrogen receptor beta (Homo sapiens) (Q92731 whole entry, looked up, the tested form may be a part): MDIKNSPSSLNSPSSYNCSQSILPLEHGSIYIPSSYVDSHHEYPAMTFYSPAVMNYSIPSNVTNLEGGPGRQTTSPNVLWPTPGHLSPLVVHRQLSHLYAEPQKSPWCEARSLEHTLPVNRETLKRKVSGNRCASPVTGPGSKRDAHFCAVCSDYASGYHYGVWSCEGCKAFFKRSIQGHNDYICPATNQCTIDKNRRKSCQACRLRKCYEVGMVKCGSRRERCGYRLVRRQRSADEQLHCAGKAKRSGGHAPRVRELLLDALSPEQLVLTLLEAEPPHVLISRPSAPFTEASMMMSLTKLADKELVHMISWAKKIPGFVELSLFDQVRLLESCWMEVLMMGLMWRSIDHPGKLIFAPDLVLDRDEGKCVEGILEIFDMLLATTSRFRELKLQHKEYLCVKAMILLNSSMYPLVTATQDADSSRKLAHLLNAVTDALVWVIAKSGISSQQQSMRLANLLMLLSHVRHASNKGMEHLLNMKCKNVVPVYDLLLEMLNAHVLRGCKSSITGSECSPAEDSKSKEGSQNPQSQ
# Sequence of GAL4 Transcription Factor (Internal Marker), GAL4 (gene 855828) (P04386 whole entry, looked up, the tested form may be a part): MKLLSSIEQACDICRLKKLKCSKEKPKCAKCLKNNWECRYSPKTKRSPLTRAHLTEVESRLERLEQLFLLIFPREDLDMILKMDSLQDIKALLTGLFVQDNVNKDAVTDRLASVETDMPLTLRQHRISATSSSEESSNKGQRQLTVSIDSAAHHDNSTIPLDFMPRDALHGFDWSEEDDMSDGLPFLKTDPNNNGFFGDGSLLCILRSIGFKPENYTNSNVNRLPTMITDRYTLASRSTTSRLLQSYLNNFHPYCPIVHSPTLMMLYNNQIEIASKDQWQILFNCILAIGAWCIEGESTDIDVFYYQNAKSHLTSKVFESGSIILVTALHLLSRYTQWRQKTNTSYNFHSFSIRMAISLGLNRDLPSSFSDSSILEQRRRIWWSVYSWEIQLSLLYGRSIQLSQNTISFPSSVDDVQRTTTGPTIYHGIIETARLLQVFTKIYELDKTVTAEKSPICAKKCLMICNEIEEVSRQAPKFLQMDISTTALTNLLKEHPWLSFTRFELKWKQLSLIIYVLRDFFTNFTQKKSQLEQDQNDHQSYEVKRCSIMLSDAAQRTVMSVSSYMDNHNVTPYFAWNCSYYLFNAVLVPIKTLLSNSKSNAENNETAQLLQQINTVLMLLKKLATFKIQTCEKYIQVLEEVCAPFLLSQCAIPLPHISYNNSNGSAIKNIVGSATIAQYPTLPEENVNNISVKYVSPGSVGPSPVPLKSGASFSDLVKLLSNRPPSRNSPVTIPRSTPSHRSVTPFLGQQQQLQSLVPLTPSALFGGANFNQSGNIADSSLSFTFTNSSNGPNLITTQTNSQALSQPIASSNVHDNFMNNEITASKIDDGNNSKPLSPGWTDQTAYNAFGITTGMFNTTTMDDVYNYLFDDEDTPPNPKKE
# Sequence of Peroxisome proliferator-activated receptor gamma (Homo sapiens) (P37231 whole entry, looked up, the tested form may be a part): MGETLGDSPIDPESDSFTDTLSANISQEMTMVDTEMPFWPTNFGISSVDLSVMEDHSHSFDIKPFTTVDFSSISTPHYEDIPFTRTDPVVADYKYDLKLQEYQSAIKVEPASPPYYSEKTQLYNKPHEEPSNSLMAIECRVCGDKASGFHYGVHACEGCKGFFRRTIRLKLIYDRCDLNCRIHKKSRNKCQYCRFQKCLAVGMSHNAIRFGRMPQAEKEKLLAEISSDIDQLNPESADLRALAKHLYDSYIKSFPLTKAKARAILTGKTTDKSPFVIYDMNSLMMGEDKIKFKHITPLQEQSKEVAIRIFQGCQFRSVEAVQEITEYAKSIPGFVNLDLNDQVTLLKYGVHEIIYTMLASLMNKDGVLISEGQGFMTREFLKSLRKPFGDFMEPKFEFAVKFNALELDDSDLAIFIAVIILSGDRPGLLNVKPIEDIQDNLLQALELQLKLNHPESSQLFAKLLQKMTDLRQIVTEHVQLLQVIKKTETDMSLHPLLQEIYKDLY
# Sequence of zebrafish Estrogen Receptor (ESR1), esr1 (gene 259252) (P57717 whole entry, looked up, the tested form may be a part): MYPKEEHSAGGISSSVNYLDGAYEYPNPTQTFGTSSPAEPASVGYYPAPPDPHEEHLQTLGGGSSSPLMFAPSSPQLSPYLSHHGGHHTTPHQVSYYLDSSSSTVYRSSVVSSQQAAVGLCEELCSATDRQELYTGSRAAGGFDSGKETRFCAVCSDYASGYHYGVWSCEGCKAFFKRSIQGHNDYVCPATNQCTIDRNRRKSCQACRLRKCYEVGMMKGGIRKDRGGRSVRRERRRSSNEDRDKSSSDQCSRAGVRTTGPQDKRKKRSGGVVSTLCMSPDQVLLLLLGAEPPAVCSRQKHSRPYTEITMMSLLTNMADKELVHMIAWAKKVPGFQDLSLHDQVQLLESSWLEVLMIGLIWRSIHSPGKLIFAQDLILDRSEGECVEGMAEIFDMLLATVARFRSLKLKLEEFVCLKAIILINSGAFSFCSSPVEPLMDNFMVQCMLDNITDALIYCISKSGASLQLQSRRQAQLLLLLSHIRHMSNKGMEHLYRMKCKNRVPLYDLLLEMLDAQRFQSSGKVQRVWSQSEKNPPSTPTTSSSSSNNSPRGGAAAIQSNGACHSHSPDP
smiles,measurement,setting,value
COC(=O)N(OC)c1ccccc1COc1ccn(-c2ccc(Cl)cc2)n1,outcome,[1],inactive
same,outcome,[2],inactive
same,outcome,[3],inactive
same,AC50,[4],25.9 µM (active)
same,AC50,[5],26.8 µM (active)
same,outcome,[6],inactive
same,outcome,[7],inactive
same,outcome,[8],inactive
same,outcome,[9],inactive
same,outcome,[10],inactive
same,outcome,[11],inactive
same,AC50,[12],3.24 µM (active)
same,outcome,[13],inactive
Oc1ccccc1-c1ccccc1,AC50,[4],50 µM (active)
same,outcome,[4],inactive
same,AC50,[5],48.6 µM (active)
CN(C)C(=S)SSC(=S)N(C)C,AC50,[4],20 µM (active)
same,outcome,[14],inactive
same,AC50,[15],20.6 µM (active)
O=C(Nc1ccccc1)Nc1ccnc(Cl)c1,AC50,[4],39.1 µM (active)
same,AC50,[5],30.8 µM (active)
same,AC50,[15],33.4 µM (active)
N#CC(CCc1ccc(Cl)cc1)(Cn1cncn1)c1ccccc1 (stereo not drawn),AC50,[4],50 µM (active)
CCOc1cc(Oc2ccc(C(F)(F)F)cc2Cl)ccc1[N+](=O)[O-],AC50,[4],22.8 µM (active)
CCON=C(CC)C1=C(O)CC(c2c(C)cc(C)cc2C)CC1=O (stereo not drawn),outcome,[4],inactive
same,outcome,[15],inactive
N#Cc1cc(Br)c(O)c(Br)c1,AC50,[4],59.6 µM (active)
same,outcome,[14],inactive
same,AC50,[15],53.5 µM (active)
COc1cnc(OC)n2nc(NS(=O)(=O)c3c(OCC(F)F)cccc3C(F)(F)F)nc12,outcome,[4],inactive
Cc1cc(Cl)ccc1OCC(=O)O,outcome,[4],inactive
same,outcome,[14],inactive
same,outcome,[15],inactive
CCNc1nc(Cl)nc(NC(C)C)n1,outcome,[4],inactive
CNC(=S)S,outcome,[4],inactive
Cc1c(F)c(F)c(COC(=O)C2C(/C=C(\Cl)C(F)(F)F)C2(C)C)c(F)c1F (stereo not drawn),outcome,[4],inactive
CS/C(C)=N/OC(=O)N(C)SN(C)C(=O)O/N=C(\C)SC,AC50,[4],79.6 µM (active)
same,outcome,[14],inactive
same,AC50,[15],76.7 µM (active)
CCOC(=O)CC(SP(=S)(OC)OC)C(=O)OCC (stereo not drawn),AC50,[4],92.5 µM (active)
same,AC50,[15],88.6 µM (active)
CC(Oc1ccc(Cl)cc1Cl)C(=O)O (stereo not drawn),outcome,[4],inactive
CCCCNC(=O)n1c(NC(=O)OC)nc2ccccc21,AC50,[4],45.6 µM (active)
same,outcome,[14],inactive
same,AC50,[15],71.7 µM (active)
CCNc1nc(Cl)nc(NCC)n1,outcome,[4],inactive
C=CCC1=C(C)C(OC(=O)C2C(C=C(C)C)C2(C)C)CC1=O (stereo not drawn),AC50,[4],52.5 µM (active)
same,AC50,[5],52.5 µM (active)
Cc1ccc(-c2c(Cl)nc(C#N)n2S(=O)(=O)N(C)C)cc1,AC50,[4],19.2 µM (active)
same,outcome,[14],inactive
same,AC50,[15],14.1 µM (active)
CC1=C(C(=O)Nc2ccccc2)SCCO1,outcome,[5],inactive
same,outcome,[14],inactive
same,outcome,[15],inactive
COC(=O)C=C(C)OP(=O)(OC)OC,AC50,[4],29.8 µM (active)
N#Cc1nn(-c2c(Cl)cc(C(F)(F)F)cc2Cl)c(N)c1S(=O)C(F)(F)F (stereo not drawn),AC50,[4],40.6 µM (active)
same,AC50,[15],58 µM (active)
CC1COC(Cn2cncn2)(c2ccc(Oc3ccc(Cl)cc3)cc2Cl)O1 (stereo not drawn),AC50,[4],44.8 µM (active)
